In the library only some 14% were active in any assay of this set; here they are far more common.
Pf growth 96h: inhibits malaria parasite growth, 96 h; P. falciparum luciferase reporter growth, 96 h; Potency, µM (doses to about 28.7 µM), for the others: top-dose activity change, negative = inhibition, hits mostly inhibitors; 320,000 compounds, 6.9% hits; AID 504834; further: potency means the concentration at half of the fitted maximal effect
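Readout is luminescence from an integrated firefly luciferase in P. falciparum. Red cells, 2% hematocrit and 0.05% parasitemia final, were cultured with compound through two parasite generations (96 hours) at 37 C, 5% CO2.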
HCMV inh: human cytomegalovirus inhibition | 410,000 compounds, 4.5% hits | HFF cells, HCMV-luciferase reporter, 72 h; active compounds read low | activity change, negative = inhibition, % at 57.5 µM; in the data active means activity change below about -60%; inconclusive means no clear call, values can overlap the other calls; inactive means above about -39%
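Steps: HFFs plated, 16 h 37C; compounds added; HCMV-luciferase added to MOI 1 PFU/cell; 72 h 37C; OneGlo reagent, 5 min room temperature; luminescence read, normalized to controls.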
Lassa entry inh: inhibitors of Lassa virus binding or cell entry | Lassa virus pseudotype entry inhibition, cell reporter | Potency, µM (series often up to 37.9 µM), inactives show at the top dose activity change, negative = inhibition, usual class: inhibitors | 300,000 compounds, 1.2% hits | AID 540256; calls by dose curve; tested in HEK293 cells; further: potency means the concentration at half of the fitted maximal effect; nearly all actives have a fitted effect of over 50% in size
Pf growth 48h: P. falciparum growth inhibition at 48 hours (one generation); P. falciparum luciferase growth in erythrocytes, 48 h; Potency, µM (series often up to 28.7 µM), without a hit: top-dose activity change, negative = inhibition, usual class: inhibitors; 310,000 compounds, 5.9% hits; AID 504832; further: potency means the concentration at half of the fitted maximal effect
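First compound was added to culture medium, then infected red cells at 0.1% parasitemia and 2% hematocrit (final). After incubation at 37 C under 5% CO2, luciferase detection reagent was dispensed and light output recorded.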
HCV inh: inhibitors of hepatitis C virus infection | Huh7.5.1 HCVcc-Cre infection, luciferase reporter, 44 h | Potency, µM (highest dose often 41.8 µM), for the others: top-dose activity change, negative = inhibition, actives largely listed as inhibitors | AID 651820 | 340,000 compounds, 3.4% hits; further: potency means the concentration at half of the fitted maximal effect
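A cell-based infection assay in which seeded cells (1,000 per well) receive test compound after 4 h, are inoculated with HCVcc-Cre at approximately 0.5 moi, and are incubated 44 h before luminescence detection.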
MARV entry inh: Marburg virus entry inhibition. 300,000 compounds, 1.8% hits. Marburg virus pseudotyped entry inhibition, cell reporter. Potency, µM (doses to about 37.8 µM), without a hit: at the top dose activity change, negative = inhibition, usual class: inhibitors; calls by dose curve; tested in HEK293 cells; further: potency means the concentration at half of the fitted maximal effect
The depositor's hits bear a star; [ ] = another dose, or the depositor's remark. Unless noted, the call rests on the fitted dose curve; in most records, active means well fitted inhibition curve with a large enough effect; inconclusive means small, poorly fitted or top-dose-only effect, or another doubt; inactive means no such curve, though single readings can be large or run the other way. On the % scale 0 is the no-effect control and ±100 the full control effect.

For O=[N+]([O-])c1cccc2c([As](=O)(O)O)cccc12 the results were Pf growth 96h 0.47µM*, HCMV inh -74*, Lassa entry inh 9%[46.1 µM], Pf growth 48h 0.74µM*, HCV inh inconclusive and MARV entry inh -6%[46.1 µM].
O=C(N/N=C/c1ccccc1)C(O)c1ccccc1 (stereo not drawn) was read as Pf growth 96h inconclusive, HCMV inh 38, Pf growth 48h 1% and HCV inh 13%.
For COC(=O)C[C@@H]1C=C[C@H](NC(=O)Cc2ccccn2)[C@@H](CO)O1 the results were HCMV inh -8.
COc1cc(Nc2cc(C)nc3ncnn23)cc(OC)c1OC was read as Pf growth 96h inconclusive, HCMV inh 76, Pf growth 48h 9.3µM* and HCV inh 12%.
Cc1ccc(-c2cc(C(F)F)nc(NCC3CCCO3)n2)cc1 (stereo not drawn) was read as Pf growth 96h 21%, HCMV inh 35, Lassa entry inh -9%, Pf growth 48h -4%, HCV inh 4µM* and MARV entry inh 0%[46.1 µM].
Screening NC(=Nc1ccccc1)N(c1ccccc1)c1ccccc1 returned HCMV inh -38, Lassa entry inh -5%[46.1 µM], HCV inh -1% and MARV entry inh inconclusive.
For Cc1ccc(NC(=O)C2(C)CCCN2C)cc1C (stereo not drawn) the results were HCMV inh -10.
For Cc1cc(C)cc([C@H]2C[C@]34CN(Cc5ccccc5)[S+](=O)([O-])[C@@H]3C[C@@H]2O4)c1 the results were Lassa entry inh 5%[46.1 µM].
COC(=O)[C@@H]1[C@@H](CO)[C@@H]2Cn3c(ccc(Br)c3=O)[C@H]1N2S(=O)(=O)c1cn(C)cn1 was read as HCMV inh 65.
`O=C(NCc1ccco1)c1cc2ccc(O)cc2oc1=O` gave HCMV inh 19, Lassa entry inh inconclusive, Pf growth 48h 105%, HCV inh 19% and MARV entry inh inconclusive.
Cc1coc2c(O)cc3c(c12)O[C@@]1(N2CCCCC2)C(=O)NCCC[C@@H]31 was read as MARV entry inh -27%.
`Cc1nc(CCl)cc(=O)[nH]1` gave Pf growth 96h inconclusive, HCMV inh inconclusive, Lassa entry inh 18%[46.1 µM], Pf growth 48h 5.2µM*, HCV inh 6% and MARV entry inh -10%[46.1 µM].
For C=CCn1c(C2CCCCC2)n[nH]c1=S the results were Pf growth 96h -2%, HCMV inh -97*, Lassa entry inh -2%, Pf growth 48h 7%, HCV inh -15% and MARV entry inh 4%.
`CCN(CC)CCCOC(=O)C1(c2ccccc2)CCCC1` gave HCMV inh -31, Lassa entry inh -10%, Pf growth 48h -26%, HCV inh inconclusive and MARV entry inh inconclusive.
`COc1cc(CCN2C(=O)c3cccc4cccc(c34)C2=O)c(S(=O)(=O)N2CCCCCC2)cc1OC` gave Pf growth 96h 2.3µM*, HCMV inh 1, Lassa entry inh 29%, Pf growth 48h inconclusive, HCV inh inconclusive and MARV entry inh -18%.
Screening CCCOc1ccc(C2c3c(oc4ccccc4c3=O)C(=O)N2c2nnc(C(C)C)s2)cc1 (stereo not drawn) returned HCMV inh 13, Lassa entry inh -9%[46.1 µM] and MARV entry inh 2%[46.1 µM].
`C[C@@H]1CC2=CCCC2[C@]2(O1)C(=O)N(Cc1ccc(Br)cc1)c1cccc(Br)c12` (stereo partly drawn) gave Lassa entry inh inconclusive and MARV entry inh -25%[14.2 µM].
C=CCC[C@@H](Cc1ccc(F)cc1)C(=O)OC[C@@H](NC(=O)[C@@H](CC=C)CC(=O)N(CCO)Cc1ccccc1)c1ccccc1 was read as HCMV inh -101* and HCV inh inconclusive.
C=CC[C@H](CC(=O)N(CCO)Cc1ccccc1)C(=O)N[C@H](COC(=O)[C@H](CC=C)CC(=O)OC(C)(C)C)Cc1c[nH]c2ccccc12 was read as HCMV inh -11 and HCV inh 25µM*.
For O=S(=O)(c1ccccc1Cl)N1CCCC1c1nc(-c2ccc(Cl)cc2)no1 (stereo not drawn) the results were Pf growth 96h 21%, HCMV inh -68*, Lassa entry inh inconclusive, Pf growth 48h 0%, HCV inh 10µM* and MARV entry inh inconclusive.
For CC(C)OCCCNC(=O)c1ccc2c(c1)S(=O)(=O)c1ccccc1C2=O the results were Pf growth 96h 9.3µM*, HCMV inh 0, Lassa entry inh 0%, Pf growth 48h -22% and MARV entry inh 2%.
Cc1cc(C)c(C)c(S(=O)(=O)N2CCC(C(=O)NCCCN3CCOCC3)CC2)c1C was read as Pf growth 96h 0%, HCMV inh -12, Pf growth 48h inconclusive and HCV inh -26%.
For [2H]c1c([2H])c([2H])c(C(=O)c2sc(N3CCCCCC3)nc2-c2ccccc2)c([2H])c1[2H] the results were Pf growth 96h inconclusive, HCMV inh -12, Lassa entry inh -11%, Pf growth 48h inconclusive, HCV inh 22µM* and MARV entry inh inconclusive.
`C=CCOC(=O)C(C(C)=O)[C@@H](NC(=O)OC)c1ccco1` (stereo partly drawn) gave MARV entry inh 19%[14.2 µM].
For COc1cccc(-n2c(CN3CCOCC3)nc3ccc([N+](=O)[O-])cc3c2=O)c1 the results were Pf growth 96h 0%, HCMV inh 57, Pf growth 48h inconclusive and HCV inh -2%.
For CC1CCC(NC(=O)c2ccc3c(c2)S(=O)(=O)c2ccccc2C3=O)CC1 (stereo not drawn) the results were HCMV inh -67* and HCV inh -10%.
For CC1CCCCC1NC(=O)CCS(=O)(=O)c1ccc2c(c1)NC(=O)CS2 (stereo not drawn) the results were Pf growth 96h 40%, HCMV inh 13, Pf growth 48h -12% and HCV inh 13%.
For COc1ccc(SCC(O)Cn2c3ccccc3c3ccccc32)c(OC)c1 (stereo not drawn) the results were HCMV inh -14.
For O=C(NCc1ccccc1)C1=C[C@H](c2ccccc2)C[C@H](OCc2ccc(CO)cc2)O1 the results were HCMV inh -91* and HCV inh -4%.
C[C@H](CO)N1C[C@H](C)[C@@H](CN(C)C(=O)Nc2ccc(C(C)(C)C)cc2)OCc2cn(nn2)CCCC1=O was read as HCMV inh 9.
Screening C(=Cc1cnc2ccccc2n1)c1ccc2c(c1)OCO2 returned HCMV inh -81*.

Compound activity deposited in PubChem by National Center for Advancing Translational Sciences (NCATS).
